# About 900 (1.7%) of roughly 53,000 compounds showed an effect of 50% or more. This is one part of a sample in which strong results are shown more often than they occur.
# System: Mycobacterium tuberculosis
# Experiment: Cornell - Phenotypic assay to identify agents that inhibit growth of Mycobacterium tuberculosis
# Type: functional
# Parameters: scale not given: direction of the effect not stated beside the values
# Details: 10 mM as filed; unlikely as a test dose
row,SMILES,Percent Effect [%]
1,Cc1nc(C)n(CC2CCCN(Cc3ccc4c(c3)OCCO4)C2)n1 (stereo not given),7.597
2,CCN(C(=O)c1cc(C)oc1C)C1CC1,4.626
3,COCCNc1ncc(-c2cc(C)no2)c(-c2ccco2)n1,-34.06
4,CNc1ncc(C(=O)N2CCOC(C(=O)N3CCCCCC3)C2)cn1 (stereo not given),-4.246
5,CN(Cc1cc2cc(F)ccc2[nH]1)C(=O)C1CC(=O)N(C2CCCC2)C1 (stereo not given),65.9
6,Cc1nc2ccnn2c(C)c1CCC(=O)N1CCN2CCCCC2C1 (stereo not given),-1.576
7,Cc1cs/c(=N\C(=O)Cn2nc(N3CCOCC3)ccc2=O)[nH]1,32.69
8,COc1c(Br)cccc1CCNC(=O)c1ccon1,37.39
9,CCn1nc(C)c2nc(C)nc(NCCc3ccc(C)cc3)c21,87.9
10,COC(=O)CCNC(=O)c1ccoc1CN1c2ccccc2CC1C (stereo not given),59.33
11,CC(C)c1nc2oc(C(=O)N3CCOCC3)c(N)c2c2c1CCCC2,5.641
12,Cc1cc(CNC(=O)NC(C)c2ccc(N3CCOCC3)cc2)no1 (stereo not given),-27.63
13,FC(F)(F)c1cc(C2CCCN(c3ncccn3)C2)n2ccnc2n1 (stereo not given),58.69
14,Cc1cc(F)ccc1N1CCC(N2C[C@@H](C)[C@@](C)(O)C2)CC1,57.75
15,CC(C)Nc1nc(N2CCCC2)nc2c1CN(C)CC2,33.38
16,COCCCn1c(CN2CCSCC2)cnc1S(=O)(=O)C1CCCC1,27.36
17,Cc1[nH]ncc1CCCNC(=O)Nc1ccc2c(c1)OC1(CCCC1)O2,72.51
18,COc1cccc(C(=O)Nc2n[nH]c(C3CCCO3)n2)c1 (stereo not given),12.47
19,CC(C)Cc1cc(NC(=O)c2ccccc2F)n(C)n1,11
20,COc1ccccc1Nc1nc2c(C)nn(C)c2c(=O)n1C,-35.16
21,COC(=O)N1CCC(Nc2ccc(Cl)c(C#N)n2)C1 (stereo not given),21.5
22,C1CCN(CCN2CCCCC2C2OCCO2)CC1 (stereo not given),10.52

row,SMILES,Percent Effect [%]
1,CC(=O)N1CCC[C@@H](NCc2c[nH]c3ccccc23)[C@@H]1c1ccc(C)s1.Cl,66.32
2,CCC(CN1CCCC1)n1cncc1-c1cnn(Cc2ccccc2)c1.Cl (stereo not given),36.43
3,O=C(Nc1cccnc1)[C@H]1C[C@H]2OCC[C@H]2N(Cc2ccc(F)cc2)C1.O=C(O)C(F)(F)F.O=C(O)C(F)(F)F,11.11
4,O=C(Nc1nc2c(s1)CN(S(=O)(=O)C1CC1)CC2)c1cccc(Cl)c1,52.55
5,COCCn1c(CN2CCCO2)cnc1S(=O)(=O)CC1CCCCC1,19.4
6,Cc1cc(N(C)C)nc(C2(C)CCCNC2)n1 (stereo not given),-30.33
7,Cc1csc2nc3n(c(=O)c12)CCN(Cc1c[nH]cn1)CC3.Cl,-9.915
8,CCN(CC)S(=O)(=O)CC(=O)N1CCc2ccc(Cl)cc21,4.859
9,O=C(CN1CCCC1Cn1cncn1)Nc1nccs1 (stereo not given),20.94
10,OC(CN1CCN(CC2CCCCC2)CC1)c1ccccc1 (stereo not given),2.655
11,O=C(N1CCCC(n2cncn2)C1)C1(c2cccc(F)c2)CCCC1 (stereo not given),-7.361
12,c1nc(-c2nc(C3CCOC3)no2)cs1 (stereo not given),-30.96
13,CC(=O)N1CCC(c2nccnc2-c2ccc(C(=O)O)cc2)CC1,-19.35
14,c1cncc(O[C@H]2COCCN(C3CCC3)C2)c1,18.67
15,Cc1[nH]c2nc(CNc3ccccc3Cl)nn2c(=O)c1C,13.95
16,Fc1ccc(C(NCc2nnc(-c3ccco3)o2)C2CCC2)cc1 (stereo not given),56.57
17,OCCN1CCN(Cc2cc3c(cc2Br)OCCO3)CC1,-50.33
18,Cc1ccc(N2N=C(C(=O)NCC3CC3)S(=O)(=O)c3cccnc32)cc1,11.26
19,CC(C)NC(=O)[C@@H]1CN(C(=O)C2CC2)C[C@]12Cc1ccccc1C(=O)N2,41.43
20,CC(C)c1nc(S(=O)(=O)N(C)c2ccc(F)cc2)c[nH]1,0.9821
21,COc1cccc(CN2CCCCCC2c2sccc2C)c1O (stereo not given),53.6
22,Cn1cc(CNC2CCCOc3c2ccc2ccccc32)cn1 (stereo not given),52.41

row,SMILES,Percent Effect [%]
1,FC(F)(F)c1cc(C2CCN(c3cnccn3)CC2)n2ccnc2n1,47.21
2,Cc1c(Br)cccc1C(=O)Nc1cc(C(N)=O)n(C)c1,2.948
3,Cc1noc(CCCNC(=O)CNC(=O)c2cc3ccccc3[nH]2)n1,17.25
4,CNC(=O)[C@@H]1CN(C(=O)CCOC)C[C@H]1c1ccnc(N2CCCC2)n1.Cl,43.65
5,CS(=O)(=O)c1cccc(OCC(=O)N2CCCC2c2ccccc2Cl)c1 (stereo not given),-2.872
6,Cc1nsc(NCCNS(=O)(=O)c2ccccc2)n1,22.52
7,CNc1cc(C2CCCN2C(=O)c2ccc(=O)[nH]n2)ccn1.O=CO (stereo not given),2.671
8,Clc1ccc(C2(CNC3=NCCN3)CC2)cc1.I,-15.81
9,COCc1cccc(NCc2cccnc2)c1,-54.85
10,CC(C)c1nnc(CN(C)C(c2ccccc2)c2ccc(F)cc2)o1 (stereo not given),32.65
11,CN(C)C(=O)CNC(=O)c1ccn(-c2ccc3ccccn23)n1,8.811
12,CCCc1nc(CN(CCO)Cc2cc(Br)ccc2F)no1,55.91
13,CCOC(=O)c1n[nH]cc1-c1cncn1CC(C)n1nc(C)cc1C (stereo not given),-15.99
14,Cn1cc(CC2CCN(C(=O)NCCc3cccc(O)c3)C2)cn1 (stereo not given),9.063
15,C=C/C=c1\c(=C/C)oc2c(NCc3ccccc3)ncnc12,8.559
16,Cn1nnnc1SC1CCc2ccccc2NC1=O (stereo not given),4.345
17,CN1CCN([C@@H]2CN(C(=O)c3cc4cccc(F)c4[nH]3)C[C@H]2O)CC1,38.63
18,Oc1ccccc1-c1n[nH]c(C2CC2)n1,-27.03
19,CC(=O)N1CCN(C(C)c2ccc(Br)cc2)CC1 (stereo not given),29.59
20,CC(C)c1nn(C)c(N(C)C)c1CNCC(O)c1ccccc1 (stereo not given),39.56
21,CCc1c(C)sc2c1c(N)nc(=O)n2CCN1CCCCC1,22.93
